MCF10A rereplic: A quantitative high throughput screen for small molecules that induce DNA re-replication in MCF 10a normal breast cells; hit rate 2.9% among 350,000; Potency, µM (doses to about 46.1 µM), usual class: activators; MCF 10A DNA re-replication, Hoechst nuclear intensity, 48 h; AID 624296, 2012; also: nearly all actives have a fitted effect of over 50% in size
PINK1 expr mod: A Quantitative High throughput Screen to Identify Chemical Modulators of PINK1 Expression; PINK1 immunofluorescence, high-content cytometry, 24 h; Potency, µM (top dose mostly 76.6 µM), hits mostly activators; hit rate 0.2% among 410,000; AID 624263, 2012; active = well fitted activation curve with a large enough effect; inconclusive = small, poorly fitted or top-dose-only effect; cell line not stated here; also: nearly all actives have a fitted effect of over 65% in size
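PINK1 protein level read as immunofluorescence by microplate cytometer in a fixed, stained stable cell line after 24 h exposure to five compound concentrations, with CCCP as control.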
S2 tox: Viability Counterscreen for Primary qHTS for Inhibitors of ATXN expression; S2 cells (HEK-293 line with an ATXN2-luciferase reporter) viability, CellTiter-Fluor protease fluorescence, 24 h; Potency, µM (titrated, usually from 56.7 µM), usual class: cytotoxic; hit rate 0.49% among 400,000; also: nearly all actives have a fitted effect of over 40% in size
ATXN2 expr inh: Primary qHTS for Inhibitors of ATXN expression. HEK-293 ATXN2-luciferase reporter, luminescence, 24 h. hit rate 0.72% among 360,000. AID 1745845, 2022. Potency, µM (doses to about 57 µM), usual class: inhibitors; also: nearly all actives have a fitted effect of over 55% in size
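qHTS (up to 57 uM final) was run with 24 h compound exposure of reporter cells at 37 °C. Each well was multiplexed: SteadyGlo luminescence measured ATXN2-luciferase expression after a fluorogenic Gly-Phe-AFC viability readout (25 uM final).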
SW480 rereplic: A quantitative high throughput screen for small molecules that induce DNA re-replication in SW480 colon adenocarcinoma cells. SW480 DNA re-replication, Hoechst DNA content imaging, 48 h. Potency, µM (titrated, usually from 46.1 µM), hits mostly activators. hit rate 1.8% among 340,000. AID 624297, 2012; also: nearly all actives have a fitted effect of over 55% in size
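Readout is total intensity of Hoechst-stained nuclei, excited at 405 nm and collected at 500-530 nm. Compound treatment lasted 48 hr at 37 C in 5% CO2 before staining.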
IL1B secr inh: qHTS for Inhibitors of Inflammasome Signaling: IL-1-beta AlphaLISA Primary Screen; THP-1 LPS/ATP IL-1B secretion, AlphaLISA, 16 h; stronger effect = lower value; activity change, % at 57.5 µM; hit rate 4.7% among 360,000; AID 743279, 2014; in the data active = activity change below about -50%; inconclusive = mostly about -30% to -49%
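THP-1 cells pretreated 1 hr with compounds (up to 57.5 uM final), then stimulated with LPS (250 ng/mL final) plus ATP (1.25 mM final); secreted IL-1B measured by AlphaLISA after 16 hr, decreased signal indicating inhibition.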
Numbers stand for hits; i = inactive; ? = inconclusive; nt = no result given; [ ] = another dose, or the depositor's remark. Hits are enriched below; roughly 7.1% of the tested compounds scored in any of these assays. Unless noted, calls follow the shape of the dose curve; as a rule, active = well fitted curve in the direction sought with a large enough effect; inconclusive = small, poorly fitted or top-dose-only effect, or another doubt; inactive = no such curve, though single readings can be large; an effect the other way counts as inactive or inconclusive.

SMILES | MCF10A rereplic | PINK1 expr mod | S2 tox | ATXN2 expr inh | SW480 rereplic | IL1B secr inh
CO[C@H](C(=O)[C@@H](O)[C@@H](C)O)C1Cc2cc3cc(O[C@H]4C[C@@H](O[C@H]5C[C@@H](O)[C@H](O)[C@@H](C)O5)[C@@H](O)[C@@H](C)O4)c(C)c(O)c3c(O)c2C(=O)[C@H]1O[C@H]1C[C@@H](O[C@H]2C[C@@H](O[C@H]3C[C@](C)(O)[C@H](O)[C@@H](C)O3)[C@H](O)[C@@H](C)O2)[C@H](O)[C@@H](C)O1 (some centres undefined) | i | nt | ? | nt | ? | nt
CCOC(=O)N1CCN(C(=O)CSCC(=O)Nc2nc(-c3ccc(-c4ccccc4)cc3)cs2)CC1 | i | i | ? | ? | i | i
CNC1[C@H](O)C(O[C@@H]2C(O)C(O[C@H]3O[C@H]([C@@H](C)NC)CC[C@H]3N)[C@@H](N)C[C@H]2N)OC[C@]1(C)O (some centres undefined) | nt | nt | nt | i | nt | nt
CCC(c1nnnn1Cc1ccco1)N(CCc1ccccc1)Cc1cc2cc(C)ccc2[nH]c1=O (centres undefined) | i | i | nt | ? | i | -51.9
CC1(C)CC(=O)C(C=NCCN2CCOCC2)=C(O)C1 | i | nt | i | i | 6.5µM | i
COC(=O)CN1C(=O)CSc2ccc(S(=O)(=O)Nc3cccc(Cl)c3C)cc21 | nt | i | nt | nt | nt | nt
CC(=O)c1ccc(-c2cccc(-c3nc4ccccn4c3NC3CCCCC3)c2)cc1 | ? | i | 15.8µM | ? | ? | -65.5
Nc1c(C(=O)Nc2ccccc2)sc2nc(-c3ccco3)ccc12 | 18µM | i | nt | i | ? | i
COCCNC(=O)Cn1cc(S(=O)(=O)N2CCN(c3ccccc3F)CC2)c2ccccc2c1=O | i | i | i | i | i | i
CC(=O)c1ccc(NC(=O)c2cc(S(=O)(=O)N3CCOCC3)ccc2C)cc1 | ? | i | i | i | i | i
COc1ccc(NC(=O)c2cccc(Oc3ccc([N+](=O)[O-])cc3Cl)c2)cc1 | 6.51µM | i | i | i | ? | i
CCOc1ccc(/C=C/C(=O)c2cc(Br)ccc(=O)c2O)cc1 | 9.2µM | i | nt | i | ? | ?
COc1nc(/C=C/N(C)C)c([N+](=O)[O-])c(OC)n1 | 6.5µM | i | ? | nt | i | i
Cc1ccc(NC(=O)c2ccc(-c3nn(C)c(=O)c4ccccc34)cc2)cc1 | i | i | ? | ? | i | i
Cc1c(OCC(=O)NC2CC(C)(C)NC(C)(C)C2)ccc2c3c(c(=O)oc12)CCC3 | i | i | i | i | ? | -54
Oc1ccccc1CN(Cc1ccco1)CC(O)COCc1ccc(Cl)cc1 (centres undefined) | ? | i | i | i | i | -99.3
CCCN(CCC)CCCNC(=O)C1CCN(c2nc3ccc(CC)cc3s2)CC1 | nt | i | nt | nt | nt | nt
Cc1nc(N2CCCC2)c2c(C(=O)Nc3cccc(Cl)c3)c(C)oc2n1 | nt | i | nt | nt | nt | nt
Cc1ccccc1Nc1nnc(-c2ccc(C)c(S(=O)(=O)N3CCCCC3)c2)c2ccccc12 | nt | i | ? | i | nt | nt
CCCN(CCC)S(=O)(=O)c1ccc(C(=O)N2CCn3c4c(c5cc(C)ccc53)CCCC42)cc1 (centres undefined) | nt | i | i | i | nt | nt
C[C@@H](CN1C2=NC[C@H](Cc3ccccc3)N2C[C@H]1Cc1ccc(O)cc1)NC(=O)CCC1CCCCC1 | i | i | 22µM | 28µM | i | ?
C/C(=N\NC(=O)C(C)n1nc(C)c([N+](=O)[O-])c1C)c1ccccc1O (centres undefined) | ? | i | i | 16µM | 4.6µM | i
CC(C)Nc1nc(NC2CCCC2)nc(N2CCOCC2)n1 | i | i | ? | i | i | -99.3
CN(C)CCCN(C(=O)c1ccc(Br)s1)c1nc2cc3c(cc2s1)OCO3 | i | i | ? | ? | i | -100.8
CCCc1cnc2c(c1SCC(=O)N1CCC(C)CC1)c(=O)n(C)c(=O)n2C | nt | i | ? | i | nt | nt
SMILES | MCF10A rereplic | PINK1 expr mod | S2 tox | ATXN2 expr inh | SW480 rereplic | IL1B secr inh
C=CCc1cccc(/C=N/NC(=O)CNc2cccc3ccccc23)c1O | ? | i | ? | ? | ? | i
Cc1ccccc1CCNC(=O)c1ccc2c(c1)nc1n2CCCCC1 | nt | i | nt | nt | nt | nt
N#CCc1ccc(NC(=O)/C=C/c2ccc([N+](=O)[O-])o2)cc1 | 16µM | i | 13µM | 8.9µM | ? | -98
CCCCOC(=O)Nc1ccc(N2CCCCC2)cc1 | i | i | i | i | i | -56.7
Oc1ccc(C[C@@H]2CNCCN2CC2CCCCC2)cc1 | i | i | i | i | i | i
OC[C@H]1O[C@@H](c2nc(-c3ccccc3Br)no2)[C@H](O)[C@@H](O)[C@H]1O | nt | i | i | i | nt | i
Cc1ccc(C(C2=C(O)CC(C)(C)CC2=O)C2C(=O)CC(C)(C)CC2=O)s1 (centres undefined) | 23.1µM | i | i | i | ? | i
Cn1cc(/C=C(\C#N)C(=O)Nc2ccccc2O)c2ccccc21 | i | ? | ? | i | i | -62
NC(=O)NN=Cc1ccc([N+](=O)[O-])o1 | nt | nt | nt | i | nt | nt
CC(=O)Nc1sc2c(c1-c1nc3ccccc3s1)CCN(C(C)C)C2 | ? | i | ? | 5.32µM | 20.6µM | -105.1
Cc1cc(-n2c(=O)[nH]c(=O)n(C)c2=O)ccc1Oc1ccc(S(=O)(=O)C(F)(F)F)cc1 | nt | nt | i | nt | nt | nt
Cc1ccc(C2CC(=O)N(Cc3ccccc3)c3c2c(C)nn3-c2nc(C)cc(C)n2)cc1 (centres undefined) | nt | i | ? | i | nt | nt
Cc1c(C)c2ccc(OCC(=O)Nc3ccc(S(N)(=O)=O)cc3)c(C)c2oc1=O | 18µM | i | i | i | i | i
Cc1c(C(=O)N(C)Cc2cccc3ncccc23)cnn1-c1nccc(-c2ccccc2F)n1 | nt | i | i | nt | nt | nt
Cc1c(NC(=O)NC(=O)c2ccc(F)cc2)c(=O)n(-c2ccccc2)n1C | i | i | i | i | i | i
O=C(NCc1ccccc1)c1ccc(CSc2nc3cccnc3n2Cc2cccc(F)c2)cc1 | nt | i | i | i | nt | nt
N#Cc1nc(COc2ccccc2)oc1N1CCN(Cc2ccccc2)CC1 | ? | i | i | i | i | ?
Cc1ccc(NC(=O)c2cc(C(=O)c3cc(Cl)ccc3O)cn(-c3ccc(C)cc3)c2=O)cc1 | i | 35µM | i | i | i | i
CCOc1ccc(NC(=O)C2CCN(S(=O)(=O)c3c(C)noc3/C=C/c3cccs3)CC2)cc1 | nt | i | nt | nt | nt | nt
Cc1cccc(CCNC(=O)CCc2c(C)nc3c(c(C)nn3-c3ccccc3)c2C)c1 | nt | i | i | i | nt | nt
CCOc1cc(C(=S)N2CCOCC2)ccc1OS(=O)(=O)c1ccc(NC(C)=O)cc1 | i | nt | i | i | ? | -52.8
O=C(Nc1nnc(-c2ccncc2)o1)c1ccc2ccccc2c1 | i | i | i | i | ? | i
COc1ccc(CCNc2c(C)c(C)nc3ncnn23)cc1 | ? | i | i | i | 8.2µM | i
COc1cc(/C=C(\C#N)C(=O)Nc2cc(C(F)(F)F)ccc2Cl)ccc1OCC(=O)Nc1cccc(C(F)(F)F)c1 | 21µM | i | nt | i | ? | i
CCN(CC)C1=N/C(=C\c2ccco2)C(=O)N1c1ccccc1 | ? | i | i | i | i | i
N#CC(=Cc1ccnc2ccccc12)c1ccccc1 | nt | i | i | nt | nt | i
Cc1ccc(S(=O)(=O)c2nc(-c3ccco3)oc2N2CCC(C)CC2)cc1 | ? | i | i | i | ? | -74.2
Cc1cccc(NC(=O)c2ccc(CN3CCc4ccccc4C3)cc2)c1C | 23µM | i | i | i | i | i

Screens from PubChem.
